Outcome and AC50 data for 21 molecules are collected here from PubChem BioAssay (EPA / NIEHS).

Values joined by “and” are separate entries in the source; they are usually repeats but may differ in a detail not shown here. Equal entries are not always repeated. The source holds several records for some structures; these can differ, active in one and inactive in another. Active and inactive are the calls of the source. The calls were made as follows: active = hit-call score of the fitted dose curve at least 0.9, where 1 is the maximum; inactive = score below 0.9.

A short description of test [1]: APR_HepG2_MicrotubuleCSK_72hr: Apredica 72-hour HepG2 Assay for Microtubule CSK Stabilty (AID 2282919). The settings on record: HepG2 microtubule cytoskeleton, high-content imaging, actives raise or lower the signal. The method in brief:
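Read-out is tubulin fluorescence intensity from high-content imaging of HepG2 cells, with nuclei identified by Hoechst 33342. Treatment lasts 72 h at 0.39–200 uM, and curves are fitted bidirectionally against the DMSO negative control.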

Test [2] is described as follows: APR_HepG2_P-H2AX_24hr: Apredica 24-hour HepG2 Assay for H2AX Phosphorylation (AID 2282920). The settings on record: high-content imaging, actives raise or lower the signal. The method in brief:
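High-content imaging of phospho-histone H2A.x immunofluorescence, nuclei counterstained with Hoechst 33342, in fixed HepG2 cells. Compounds ran 0.39–200 uM in duplicate for 24 h, final DMSO 0.5%. Signal change fitted both directions against DMSO.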

The nature of test [3]: APR_HepG2_StressKinase_72hr: Apredica 72-hour HepG2 Assay for Stress Kinase (AID 2282921). The settings on record: HepG2 stress kinase (phospho-c-Jun) imaging, actives raise or lower the signal. Put shortly: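 HepG2 cells treated 72 hr with 0.39–200 uM compound, 0.5% v/v DMSO, duplicate wells. After formaldehyde fixation and Triton permeabilization, stained with anti-phospho-c-Jun (1:500) and Cy3 secondary, imaged at 20x. Fitted in both directions against DMSO.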

Test [4] in a line: APR_HepG2_StressKinase_24hr: Apredica 24-hour HepG2 Assay for Stress Kinase (AID 2282922). The following applies: HepG2 stress kinase (phospho-c-Jun) imaging, actives raise or lower the signal. The method in brief: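 HepG2, 24 hr dosing, 0.39–200 uM in duplicate, 0.5% DMSO; formaldehyde fix (3.7%), 0.5% Triton X-100; anti-phospho-c-Jun + Cy3 secondary, Hoechst counterstain; ArrayScan imaging; bidirectional curve fit vs DMSO baseline.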

Test [5] can be described thus: APR_HepG2_p53Act_72hr: Apredica 72-hour HepG2 Assay for p53 Activation (AID 2282923).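 Also: average cellular p53 protein immunofluorescence intensity in HepG2 cells.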 The following applies: high-content imaging, actives raise or lower the signal. The method in brief: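 HepG2 cells exposed 72 h to 0.39–200 uM in 0.5% DMSO, duplicates. Fixed, permeabilized cells immunostained for p53 (Cy5) with Hoechst; imaged at 20x, fluorescence analyzed bidirectionally against DMSO.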

Test [6] is described as follows: APR_HepG2_MitoMass_72hr: Apredica 72-hour HepG2 Assay for Mitochondrial Mass (AID 2282924).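 Also: MitoTracker Red CMXRos stain intensity per cell imaged as mitochondrial mass.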 The settings on record: high-content imaging, actives raise or lower the signal. The method in brief: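 HepG2, 72 hr cmpd, 10 conc 0.39–200 uM in dup, DMSO 0.5% v/v. MitoTracker Red CMXRos 250 nM 30 min pre-fix; formaldehyde 3.7% fix 30 min RT. HCS imaging, gain/loss fit vs DMSO.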

Test [7] is described as follows: ATG_CRE_CIS: Attagene CIS-FACTORIAL HepG2 Assay for human cAMP Responsive Element (CRE) binding protein 3 (AID 2282926). The settings on record: HepG2 CRE cis-reporter, Attagene multiplexed mRNA; actives raise or lower the signal. Put shortly:
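Multiplexed transcription-unit reporters transfected into HepG2; 24 h dosing; RT-PCR/capillary electrophoresis fluorescence read-out; bidirectional fit vs DMSO.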

Test [8] has as its target CCAAT/enhancer-binding protein beta (Homo sapiens) (UniProt P17676). The test is described as follows: ATG_C_EBP_CIS: Attagene CIS-FACTORIAL HepG2 Assay for human CCAAT/Enhancer Binding Protein (C/EBP) beta (AID 2282927). The settings on record: HepG2 Attagene cis-factorial transcription factor reporter; actives raise or lower the signal. The method in brief:
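Endogenous C/EBPb-driven reporter transcripts measured in transfected human HepG2 cells at 24 h via RT-PCR and capillary electrophoresis of labelled fragments. Activity fitted in both directions relative to DMSO baseline.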

Test [9] can be described thus: ATG_CMV_CIS: Attagene CIS-FACTORIAL HepG2 Assay for human CMV (Internal Marker) (AID 2282928).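 Also: endpoint acts as a background internal control marker rather than a target.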 The settings on record: HepG2 CMV promoter reporter, transcription factor profiling; actives raise or lower the signal. The method in brief:
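After transient transfection of HepG2 with reporter transcription units driven by cis-regulatory promoters, cells receive test chemical for 24 h. Labeled reporter amplicons, digested with HpaI, are sized and quantified by capillary electrophoresis against DMSO.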

Test [10] in a line: ATG_DR4_LXR_CIS: Attagene CIS-FACTORIAL HepG2 Assay for human Liver X Receptor (LXR), DR4 submotif (AID 2282929). The settings on record: HepG2 Attagene DR4 cis-reporter, mRNA transcription; actives raise or lower the signal. The method in brief:
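HepG2 cells transiently transfected with cis-promoter-driven multiplexed reporter units (DR4 element) were dosed for 24 h. Reporter mRNA was quantified by RT-PCR, fluorescent primer extension, HpaI digestion and capillary electrophoresis; bidirectional fitting versus DMSO baseline.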

Sequence of CCAAT/enhancer-binding protein beta (Homo sapiens) (P17676 whole entry, looked up, the tested form may be a part): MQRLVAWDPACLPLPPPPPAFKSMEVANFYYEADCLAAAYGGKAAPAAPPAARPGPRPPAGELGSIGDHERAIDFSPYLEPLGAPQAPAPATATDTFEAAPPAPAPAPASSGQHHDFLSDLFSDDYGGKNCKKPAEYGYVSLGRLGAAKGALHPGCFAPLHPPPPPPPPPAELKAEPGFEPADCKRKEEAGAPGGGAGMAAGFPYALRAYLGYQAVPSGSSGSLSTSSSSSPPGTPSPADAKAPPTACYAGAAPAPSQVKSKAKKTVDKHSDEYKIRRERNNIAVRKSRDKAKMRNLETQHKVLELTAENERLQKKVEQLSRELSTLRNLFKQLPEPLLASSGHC

A word on the AC50: it is the midpoint of the concentration-response curve, whichever way the signal moves. As for `O=C1C2(Cl)C3(Cl)C4(Cl)C(Cl)(Cl)C5(Cl)C3(Cl)C1(Cl)C5(Cl)C24Cl` (stereo unspecified), the outcome in [1], in test [6], in [7], in test [8], in test [9] and in test [10] was inactive. For the same molecule, the AC50 in test [2] is 46.6 µM (active); in test [3] it was 106 µM (active); in test [4], 60.5 µM (active); in [5], 10.5 µM (active); in [7], 14.3 µM (active); in test [8] it was 17.7 µM (active). For the same molecule, the AC50 in [9] is 2.8 µM (active); in test [10], 2.8 µM (active) and 4.23 µM (active).

Consider `ClC1(Cl)C2(Cl)C3(Cl)C4(Cl)C(Cl)(Cl)C5(Cl)C3(Cl)C1(Cl)C5(Cl)C24Cl` (stereo unspecified), for which the molecule was classed as inactive in test [1], in test [2], in [3], in test [4], in test [5] and in test [6]. For the same molecule, the call in test [7], in test [8] and in test [10] was inactive.

Regarding `Cn1sc(Cl)cc1=O`, the AC50 in [1] was 135 µM (active); in test [2], 110 µM (active); in test [3], 111 µM (active); in test [5], 106 µM (active); in test [6], 163 µM (active). Besides, the call in [4], in test [7], in [8], in test [9] and in [10] was inactive.

Turning to `ClCC(Cl)CCl`, the molecule was classed as inactive in test [1], in test [2], in test [3], in test [4], in test [5] and in [6]. In addition, the molecule was called inactive in test [7], in [8], in test [9] and in test [10].

Regarding `O=C(OC1CCCCC1)c1ccccc1C(=O)OC1CCCCC1`, the call in test [7] and in test [8] was inactive. Besides, the AC50 in [9] is 74.7 µM (active); in [10], 13.7 µM (active).

With `CCN1CCC2(CC1)COc1cc3c(cc12)N(C(=O)c1ccc(-c2ccc(-c4nnc(C)o4)cc2C)cc1)CC3`, the call in [1], in [7], in test [8] and in test [10] was inactive. For the same molecule, the AC50 in [2] is 28.9 µM (active); in test [3] it was 5.12 µM (active); in test [4] it was 47.9 µM (active); in test [5], 59.8 µM (active); in test [6] it was 44.7 µM (active).

For `CCN(CC)C(=O)Cl`, the result in [7], in [8], in [9] and in [10] was inactive.

As for `[O-][Cl+2]([O-])O`, the molecule was called inactive in [7], in test [8], in [9] and in test [10].

Take `CC12CC1(C)C(=O)N(c1cc(Cl)cc(Cl)c1)C2=O` (stereo unspecified): the outcome in [1], in [2], in [3], in [4], in test [5] and in [6] was inactive. For the same molecule, the molecule was called inactive in [7], in test [8] and in test [10].

On to `CN(C)N=O`, for which the molecule was called inactive in test [1], in [2], in test [3], in [4], in test [5] and in test [6]. For the same molecule, the result in [7], in test [8], in test [9] and in [10] was inactive.

For `C=CC(=O)OCCCCCC(C)C`, the molecule was classed as inactive in test [1], in test [2], in [3], in [4], in [5] and in [6]. The result in test [7], in [8] and in [10] was inactive.

With `O=c1[nH]c(=O)[nH]c(=O)[nH]1`, the outcome in [1], in test [2], in test [3], in test [4], in test [5] and in test [6] was inactive. For the same molecule, the outcome in test [7], in [8], in test [9] and in [10] was inactive.

With `C[C@]12CCC(=O)C[C@@H]1CC[C@@H]1[C@@H]2CC[C@]2(C)[C@@H](O)CC[C@@H]12`, the call in test [1], in test [2], in test [3], in test [4], in test [5] and in [6] was inactive. In addition, the molecule was called inactive in test [7], in test [8], in test [9] and in test [10]. Besides, the AC50 in test [9] was 52.1 µM (active); in [10] it was 116 µM (active).

For `CC(C)(C)c1cc(O)ccc1O`, the molecule was called inactive in test [1], in test [2], in [3], in [4] and in [5]. Also, the AC50 in test [6] is 108 µM (active); in test [7], 151 µM (active); in test [8] it was 79.7 µM (active); in [9], 64.7 µM (active); in test [10], 24.9 µM (active).

For the molecule `NC(=O)O`, the AC50 in test [1] is 3.05 µM (active); in [2], 9.46 µM (active); in [3], 3.02 µM (active); in test [4], 4.39 µM (active); in [5], 3.66 µM (active). The outcome in [6], in test [7], in test [8], in test [9] and in [10] was inactive.

For `O=C(O)C(F)(F)C(F)(F)C(F)(F)C(F)(F)C(F)(F)C(F)(F)F`, the call in test [1], in test [2], in test [4], in test [7], in test [8] and in [10] was inactive. The values for the AC50 in test [3], in test [5] and in [6] were 97.8 µM (active), 10.2 µM (active) and 13 µM (active), respectively.

As to `CCc1ccccc1C`, the molecule was called inactive in [7], in test [8], in test [9] and in test [10].

`COc1cc(-c2ccc(N)c(OC)c2)ccc1N`: the AC50 in test [1] was 42.1 µM (active); in [2], 50.8 µM (active); in test [5], 35.2 µM (active); in test [7], 31 µM (active) and 29.3 µM (active); in [8] it was 14.8 µM (active) and 36.5 µM (active). For the same molecule, the result in test [1], in [2], in test [3], in [4], in test [5] and in test [6] was inactive. Moreover, the molecule was called inactive in [10].

Take `Oc1c(I)cc(I)cc1I`: the molecule was called inactive in test [7], in test [8] and in [10]. The concentration at half-maximal activity (AC50) in test [9] is 49.3 µM (active).

Turning to `BrCCBr`, the result in test [7], in [8], in [9] and in test [10] was inactive.

On to `CC(C)(c1ccccc1)c1ccc(O)c(C(C)(C)c2ccccc2)c1`, for which the call in test [1], in [3], in [5], in test [8] and in test [10] was inactive. The AC50 was 69.5 µM (active) in test [2], 134 µM (active) in [4], 30.1 µM (active) in test [6] and 2.2 µM (active) in test [7].
